Screening results (PubChem)
FUS suppressor = qHTS for Suppressors of FUS Proteinopathy: Primary screen using FUS-linked yeast assay. 390,000 tested, 0.24% active. S. cerevisiae FUS-expressing, growth rescue, OD600, 24 h. Potency, µM (top dose mostly 76.6 µM), usual class: activators;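 further: plate controls were DMSO vehicle for no effect and reference control for full effect; nearly all actives have a fitted effect of over 55% in size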
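FUS-expressing yeast, raffinose-pregrown, induced in 2% galactose minimal medium at OD 0.005; compounds in a dilution series, 24hr at 30C. Growth restoration read as absorbance at 600 nm. CP55940 positive control, DMSO negative.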
aSyn yeast inh = qHTS of alpha-syn Inhibitors; Potency, µM (doses to about 46.1 µM), inactives show top-dose growth rescue (activation), hits mostly activators; Yeast expressing alpha-synuclein, growth rescue, BacTiter-Glo, 24 h; AID 652106, 2013; 370,000 tested, 0.14% active; further: % of control where 0% means no effect; nearly all actives have a fitted effect of over 65% in size
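Galactose-induced alpha-syn yeast (OD600=0.02, raffinose-pregrown) + pinned cpd, 24 hr, 30 deg C; growth by BacTiter-Glo luminescence. Growth restoration scores as activation.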
Abeta rescue = qHTS for compounds that reverse cellular toxicity of Amyloid beta (A-beta) peptide in yeast: Primary Screen; 410,000 tested, 0.063% active; Potency, µM (highest dose often 46.1 µM), most hits filed as activators; yeast expressing A-beta42, growth rescue, OD600, 48 h; response scale: 0% DMSO, 100% iron-clioquinol control; further: nearly all actives have a fitted effect of over 55% in size
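Yeast A-beta toxicity model in growth medium with pinned compounds, 48 h at 30 C; growth read as absorbance at 600 nm. Normalized to FeCl3/clioquinol equimolar mix (positive) and DMSO (negative).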
TDP-43 yeast inh = qHTS of TDP-43 Inhibitors; Potency, µM (top dose mostly 46.1 µM), for the others: at the top dose growth rescue (activation), hits mostly activators; 410,000 tested, 1.8% active; TDP-43 expressing yeast growth rescue, BacTiter-Glo, 24 h; further: % of control where 0% means no effect; nearly all actives have a fitted effect of over 50% in size
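Readout is BacTiter-Glo luminescence of cell growth, so inhibitors register as activators. TDP-43-expressing yeast at OD600=0.02 in galactose medium, after raffinose pregrowth to mid-log, were incubated with compound for 24 hr at 30 deg C.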
The depositor's hits bear a star; i = inactive; ? = inconclusive; . = no result given; [ ] = remark or other dose. The list is not random: actives were taken first. Their share in the collection is about 2.1%. The call rests on the fitted dose curve; in most records, active means well fitted curve in the direction sought with a large enough effect; inconclusive means small, poorly fitted or top-dose-only effect, or another doubt; inactive means no such curve, though single readings can be large; an effect the other way counts as inactive or inconclusive. Potency means the concentration at half of the fitted maximal effect.

SMILES | FUS suppressor | aSyn yeast inh | Abeta rescue | TDP-43 yeast inh
CC1=NN(/C(=N\c2nnc(C)s2)Nc2ccc(C)cc2)[C@H](c2ccc(C)cc2)S1 | i | 5% | i | 13µM*
COc1ccc(N(C(=O)c2ccncc2)S(=O)(=O)c2ccc(Cl)cc2)cc1 | i | 10µM* | i | 0.89µM*
O=C(NC(=S)Nc1ccccc1N1CCCCC1)c1ccccc1 | i | -12% | i | 11µM*
CC1CCCN(c2ccc(C(=O)NCc3ccco3)cc2[N+](=O)[O-])C1 (stereo unspecified) | i | 10% | i | 14µM*
CCNC(=O)CN(c1ccccc1)S(=O)(=O)c1ccc(Cl)cc1 | i | 1% | i | -17%
Cc1ccc([C@H]2C(C(=O)O)=CC[C@@H](c3cccc(Cl)c3)N2S(=O)(=O)c2ccc(C)cc2)cc1 | i | -1% | i | 26%
O=C(Cc1ccc(-c2ccccc2)cc1)NO | . | 12% | . | .
COc1ccc(OC)c(-c2nn(-c3ccccc3)cc2C(=O)N2CCc3ccccc3C2)c1 | ? | -2%[1.84 µM] | i | 13µM*
COc1ccc(OC(C)C(=O)N(C)Cc2nc(-c3ccccc3)no2)cc1 (stereo unspecified) | i | 1% | i | ?
COCCCNC(=O)C[C@H]1C[C@@]2(C(=O)OC)C(=C[C@H](C(C)C)O[C@@H]2C2CC2)N(CCC2=CCCCC2)C1=O | i | . | . | .
COc1ccccc1CNC(=O)C1CCCN(c2nnc(-n3c(C)ccc3C)s2)C1 (stereo unspecified) | i | . | i | 3%
CC(C)(C)C1CCc2sc(C(=O)NNC(=O)CCl)cc2C1 (stereo unspecified) | i | 1% | i | 13µM*
Cc1cccc(N2CCN(C(=O)c3ccc4ncsc4c3)CC2)c1C | i | 22% | i | 11µM*
COc1ccc(NC(=O)Cn2ccn(-c3ccc(F)c(F)c3)c(=O)c2=O)cc1Cl | i | . | i | -1%
O=C(c1ccco1)n1nc(NCc2ccccc2)nc1NCc1ccccc1 | i | -3% | i | 10µM*
COc1cc2c(O)c3c(c(-c4ccc5c(c4)OCO5)c2cc1OC)C(=O)OC3 | 8.9µM* | -10% | i | -17%
O=C1c2ccccc2C(=O)c2c(Nc3ccc(CCO)cc3)ccc(O)c21 | i | -16% | i | -16%
CCOc1cc(-c2cc(-c3ccc(N)cc3)nc(N)c2C#N)ccc1O | i | -24% | i | 16µM*
CC(I)CCC(C)[n+]1cccc(I)c1 (stereo unspecified) | . | -2% | . | .
O=S(=O)(c1ccccc1)N1CCN=C1SCc1c(F)cccc1Cl | . | 7% | i | 11µM*
CCOc1ccccc1NC(=O)CSc1ccccc1 | i | 3% | i | 14µM*
O=c1oc2ccccc2c2c1ccc1ccccc12 | i | 7% | i | 35µM*
CC(C)c1ccc(NC(=O)COc2ccccc2)cc1 | i | -7% | i | 10µM*
CC(C)(Oc1ccc(Cl)cc1)C(=O)Nc1nc2ccc(S(C)(=O)=O)cc2s1 | ? | . | i | 13µM*
O=C(O)C1C2C=CC(C2)C1C(=O)NCc1ccc(Cl)c(Cl)c1 (stereo unspecified) | i | 1% | i | 20µM*
SMILES | FUS suppressor | aSyn yeast inh | Abeta rescue | TDP-43 yeast inh
Cc1ccc(C2C=C(c3ccc4c(c3)OCO4)Nc3ncnn32)cc1 (stereo unspecified) | i | 10% | i | 13µM*
COc1ccc(NC(=O)Nc2ccccc2SC)c(OC)c1 | i | 0% | i | -11%
O=C(COCc1ccccc1)NC1CCCCN(Cc2ccc(Cl)cc2)C1=O (stereo unspecified) | i | . | . | .
CCOC(=O)C1=C(C)Nc2nc(SCC)nn2C1c1ccc(OC)cc1 (stereo unspecified) | i | 4% | i | 7%
COc1cccc(C(=O)Nc2cccc(-c3ccccc3)c2)c1 | i | -1% | i | 18µM*
COc1ccc(Nc2nnc(SCC(=O)NC3CC3)s2)cc1 | i | 2% | i | 9%
C#CCSc1nc2ccccc2c(=O)n1CC=C | . | 5% | . | .
COc1ccc(S(=O)(=O)c2ccc(O)cc2)cc1 | i | 4% | i | 8%
Cc1ccc(NS(=O)(=O)c2ccc(-c3cnc(C4CC4)o3)cc2)c(C)c1 | ? | ? | . | 28µM*
O=C(c1oc(=O)c2ccccc2c1-c1ccccc1)N1CCOCC1 | i | 0% | i | -5%
Cc1cc(C)nc(NC(=O)/C=C/c2ccccc2Cl)n1 | i | -6% | i[9.22 µM] | 22%
Cn1cnc(S(=O)(=O)N2CCC(C(=O)N3CCN(c4ccc(Cl)cc4)CC3)CC2)c1 | i | . | i | 17%
O=C(CCCc1nc(-c2ccc(Cl)cc2)no1)Nc1cccnc1 | i | ? | i | 16µM*
CCOC(=O)c1cccc(NC(=O)CN(C)S(=O)(=O)c2ccco2)c1 | i | . | . | .
O=CNc1cc(-c2ccccc2)cn2c(-c3ccc(F)c(Cl)c3)cnc12 | i | -13% | i | ?
O=C(Oc1c(-c2ccccc2)c(=O)n2c3c(cccc13)CC2)c1cccc([N+](=O)[O-])c1 | i | ? | 14µM* | -29%[1.82 µM]
COc1ccc(-c2nc3ccc([N+](=O)[O-])cc3[nH]2)cc1 | i | 11% | i | 16%
CCCn1c2ccccc2c2cnn(CC(=O)NCCOC)c(=O)c21 | i | 3.5µM* | i | -2%
O=c1[nH][nH]c2c1[C@H](c1ccc(F)cc1)O[C@H](CCC(F)(F)F)C2 | i | ? | i | 20µM*
Cc1cccc(NC(=O)Nc2c(-c3ccc(C(F)(F)F)cc3)nc3ncccn23)c1 | i | . | . | .
COc1cccc(NC(=O)NC2CCCCN(Cc3ccccc3C)C2=O)c1 (stereo unspecified) | i | . | . | .
Cc1cc(C)c(S(=O)(=O)NCCn2c(C)cc3ccccc32)c(C)c1 | ? | ? | 7.9µM* | 35µM*
CCCCN(C)C(=O)C1CCN(S(=O)(=O)c2ccc3[nH]c(=O)oc3c2)CC1 | i | . | . | .
CC(=O)Oc1ccc2c3c(c(=O)oc2c1)CCCC3 | i | 6% | ? | ?
COCC(=O)N1CCC(C(=O)NCC2COc3ccccc3O2)CC1 (stereo unspecified) | i | . | . | .
COC[C@@H]1CCCN1c1ccc2c(c1)O[C@@H]1CCN(C1)S2(=O)=O | i | . | . | .
CCCC(C(=O)c1ccccc1)n1cncn1 (stereo unspecified) | i | -1% | i | -15%
COc1cccc(NC(=O)CN(c2cccc(C(F)(F)F)c2)S(C)(=O)=O)c1 | i | 0% | i | 2%
O=C(COc1ccccc1)Nc1nnc(-c2ccc(Cl)cc2)o1 | i | 14µM* | ? | 14µM*
c1ccc2c(c1)OCCc1c-2[nH]c2ccccc12 | i | -3% | i | 13µM*
